Assay [1] in a line: CCTE_Deisenroth_AIME_384WELL_CTox_Active: Cytotoxicity Assessment (CTOX) in CCTE's 384-well Estrogen Receptor Transactivation Assay with AIME metabolic competence (metabolism positive), Deisenroth Lab (AID 2284037; active = hit-call score of the fitted dose curve at least 0.9, where 1 is the maximum;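 note: chemicals first conditioned 2 h by alginate-bound induced rat liver S9 before cells; activity means signal loss indicating cell death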). The method, boiled down: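 Chemicals pre-incubated 2 hours with alginate-immobilised phenobarbital/beta-naphthoflavone-induced male Sprague Dawley rat liver S9, then conditioned medium applied 24 hour to VM7Luc4E2 cells. Viability by fluorogenic protease substrate; 10-point series 0.002 - 200 uM.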

The nature of assay [2]: CCTE_Deisenroth_AIME_384WELL_CTox_Inactive: Cytotoxicity Assessment (CTOX) in CCTE's 384-well Estrogen Receptor Transactivation Assay without AIME metabolic competence (metabolism negative), Deisenroth Lab (AID 2284039; active = hit-call score of the fitted dose curve at least 0.9, where 1 is the maximum;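 note: cell viability via live-cell protease substrate cleaved to fluorescent probe; cells exposed 24 h to medium preincubated 2 h with alginate-water beads without S9; loss of fluorescence signal means loss of viability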). Summed up:
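VM7Luc4E2 human breast cells received conditioned medium from a 2 h incubation of chemical with alginate-water microspheres (no S9), then were exposed 24 h. Viability was read as protease-substrate cleavage to a fluorescent probe; loss of signal was fitted bidirectionally over 0.002–200 uM.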

Assay [3] is described as follows: CCTE_Shafer_MEA_dev_active_electrodes_number: CCTE's Neural Network Formation Assay for Number of Active Electrodes, Shafer Lab (AID 2284040; active = hit-call score of the fitted dose curve at least 0.9, where 1 is the maximum;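 for AC50: potency for loss of active electrodes versus DMSO so lower counts are hits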). Summed up: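 Counts electrodes per well firing at least 5 spikes/min, recorded on days 5, 7, 9 and 12 in rat cortical cultures dosed continuously from plating (treatment refreshed DIV 5, 9). Value is the area under the curve over recordings, fitted downward relative to DMSO.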

Assay [4] in a line: CCTE_Shafer_MEA_dev_burst_rate: CCTE's Neural Network Formation Assay for Burst Rate, Shafer Lab (AID 2284042). The method, boiled down:
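Rat primary cortical cultures on PEI/laminin MEA; compound from plating, re-dosed at DIV 5, 9 media change. Single-electrode bursts/recording length, well mean of active electrodes; AUC over DIV 5–12 recordings; loss-of-signal vs DMSO.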

Assay [5] in a line: CCTE_Shafer_MEA_dev_per_burst_interspike_interval: CCTE's Neural Network Formation Assay for Burst Interspike Interval, Shafer Lab (AID 2284044).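 Note: mean spike spacing inside bursts as AUC over recordings on days 5 7 9 12.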 Summed up: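 Primary rat cortical neurons on 48-well MEA plates, exposed from day 0 through day 12, treatment renewed at DIV 5 and 9. Within-burst interspike interval recorded days 5, 7, 9, 12, well-averaged, summarised as AUC; negative fit versus DMSO.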

Assay [6] is described as follows: CCTE_Shafer_MEA_dev_burst_duration_mean: CCTE's Neural Network Formation Assay for Mean Burst Duration, Shafer Lab (AID 2284045). The method, boiled down: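 Rat cortical cultures, 1.5 x 10^5 cells/well with laminin drop; continuous dosing days 0–12, media plus treatment refreshed DIV 5, 9. AxIS adaptive spike detection; mean single-electrode burst duration, AUC over four recordings, negative direction vs DMSO.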

Assay [7] in a line: CCTE_Shafer_MEA_dev_interburst_interval_mean: CCTE's Neural Network Formation Assay for Mean Interburst Interval, Shafer Lab (AID 2284046).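 Note: well-mean interburst interval of bursting electrodes as AUC over four recording days; curve fitted for decrease in interburst interval relative to DMSO.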 Summed up:
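Rat cortical neurons, 1.5 x 10^5 cells/well, 48-well MEA; compound from day 0 through DIV 12, media and treatment renewed DIV 5/9. Recordings DIV 5, 7, 9, 12; well-mean interburst interval → trapezoidal AUC, loss direction vs DMSO.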

A short description of assay [8]: CCTE_Shafer_MEA_dev_inter_network_spike_interval_mean: CCTE's Neural Network Formation Assay for Mean Inter-network Spike Interval, Shafer Lab (AID 2284047). The method, boiled down: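 Primary rat cortical neurons on PEI-coated 48-well MEAs (16 electrodes/well) were exposed from plating day 0 to DIV 12, with dosing renewed at DIV 5 and 9. Recordings at DIV 5, 7, 9, 12 were collapsed by trapezoidal AUC, loss-of-signal fit vs DMSO.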

Assay [9] in a line: CCTE_Shafer_MEA_dev_network_spike_number: CCTE's Neural Network Formation Assay for Number of Network Spikes, Shafer Lab (AID 2284048).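 For AC50: fit as a loss of signal meaning fewer network spikes than DMSO.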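 Note: synchronized bursts across electrodes counted on days 5 7 9 12 and integrated as AUC.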 The method, boiled down:
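Rat cortical primary cultures on 48-well MEA (16 electrodes/well); continuous exposure DIV 0–12, full medium and treatment exchange DIV 5, 9. Readout: network spike count, AxIS adaptive detection, recordings DIV 5/7/9/12 collapsed to AUC; loss-of-signal fit, DMSO baseline.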

A short description of assay [10]: CCTE_Shafer_MEA_dev_network_spike_peak: CCTE's Neural Network Formation Assay for Mean Number of Electrodes in Network Spike, Shafer Lab (AID 2284049).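 For AC50: fitted for loss of signal meaning fewer electrodes in network spikes than DMSO.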 Summed up: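 Network-spike peak electrode count from recordings on days 5, 7, 9 and 12 was combined as trapezoidal area under the curve. Rat cortical cultures were treated continuously from plating, with compound renewed at each feed (DIV 5, 9); fits versus DMSO.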

Assay [11] concerns DIO2 (gene 1734). Put plainly: CCTE_GLTED_hDIO2: CCTE's human Deiodinase 2 (DIO2) Inhibition Assay, Great Lakes Toxicology and Ecology Division (GLTED) Lab (AID 2284050; active = hit-call score of the fitted dose curve at least 0.9, where 1 is the maximum). Summed up: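 Iodide released by human deiodinase 2 over 3 h with test chemical, measured spectrophotometrically via Sandell-Kolthoff cerium/arsenic reaction. Run n=3; inhibition referenced to DMSO.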
A short description of assay [12]: CCTE_Shafer_MEA_dev_spike_duration_mean: CCTE's Neural Network Formation Assay for Mean Spike Duration, Shafer Lab (AID 2284051).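 For AC50: potency for a decrease in mean network spike duration versus DMSO.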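 Note: mean network spike duration pooled as area under curve over DIV 5 to 12 recordings.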 Summed up: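 Rat cortical primary cultures, 48-well MEA (16 electrodes/well); compound from plating, renewed DIV 5, 9. Network spike duration (AxIS adaptive detector) recorded DIV 5/7/9/12, combined as trapezoidal AUC; loss direction vs DMSO.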

Assay [13] can be described thus: CCTE_Shafer_MEA_dev_network_spike_duration_std: CCTE's Neural Network Formation Assay for Standard Deviation of Network Spike Duration, Shafer Lab (AID 2284052).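 Note: area under curve of spike duration SD across recording days 5 to 12; hits are decreases in network spike duration SD versus DMSO vehicle.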 Summed up:
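Rat cortical cultures, 1.5 x 10^5 cells/well, exposed continuously from plating to DIV 12 with media/compound renewal at DIV 5, 9. Spontaneous activity recorded DIV 5/7/9/12, AxIS adaptive spike detector; AUC across days; negative direction vs DMSO.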

Assay [14] can be described thus: CCTE_Shafer_MEA_dev_per_network_spike_spike_percent: CCTE's Neural Network Formation Assay for Percent of Spikes in a Network Spike, Shafer Lab (AID 2284054). The method, boiled down: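 Read-out: percent of spikes falling in a 0.05 s window at network-spike peak, from spontaneous MEA recordings on days 5, 7, 9 and 12; trapezoidal AUC; loss of signal versus DMSO. Rat cortical cultures, compound present throughout.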

The nature of assay [15]: CCTE_Shafer_MEA_dev_LDH: CCTE's Lactate Dehydrogenase Assay for Cytotoxicity in the Neural Network Formation Assay, Shafer Lab (AID 2284068; active = hit-call score of the fitted dose curve at least 0.9, where 1 is the maximum;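 note: exposure for twelve days from plating with re-dosing on DIV 5 and 9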). Summed up:
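Rat cortical primary neurons, MEA culture; dosing day 0–12, full medium plus compound exchange DIV 5, 9. Read-out: LDH enzyme activity, spectrophotometric. DMSO = negative control/baseline; signal loss → cytotoxicity.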

The nature of assay [16]: CCTE_Shafer_MEA_acute_AB: CCTE's Alamar Blue Assay for Cytotoxicity in the Neural Acute Assay, Shafer Lab (AID 2284069; active = hit-call score of the fitted dose curve at least 0.9, where 1 is the maximum;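 note: active compounds lower the viability signal compared with DMSO wells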). The method, boiled down:
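Read-out: resazurin fluorescence (ex 544, em 590 nm) after CTB reagent at 1:6 dilution in fresh media. Cells: primary rat cortical neuron networks, DIV 13 or 15, chemically exposed on MEA plates; DMSO as negative control/baseline.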
A general note: The colour change of resazurin is a common sign of viable cells or microbes.

Assay [17] has as its target Estrogen receptor (Homo sapiens) (UniProt P03372). The assay can be described thus: CCTE_Deisenroth_AIME_384WELL_LUC_Inactive: CCTE's 384-well Estrogen Receptor Transactivation Assay without AIME metabolic competence (ERTA luciferase; metabolism negative), Deisenroth Lab (AID 2284038; active = hit-call score of the fitted dose curve at least 0.9, where 1 is the maximum;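 note: hits raise estrogen receptor luciferase signal so potencies reflect agonists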). The method, boiled down: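 VM7Luc4E2 ER transactivation, luciferase bioluminescence after 24 h, using medium pre-incubated 2 h with S9-free alginate microspheres. Concentrations 0.002–200 uM; gain of signal fitted relative to 17beta-estradiol.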

Assay [18] has the same target. Put plainly: CCTE_Deisenroth_AIME_384WELL_LUC_Shift: CCTE's 384-well Estrogen Receptor Transactivation Assay with AIME metabolic competence data shift (ERTA luciferase; difference in metabolism positive and negative), Deisenroth Lab (AID 2284041).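 Note: shift is response with S9 minus without S9 so positive means metabolism raised ER signal.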 Summed up: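 Chemicals (0.002–200 uM, 10 points) pre-incubated 2 h with alginate-encapsulated induced male Sprague Dawley rat liver S9 or S9-free, then medium applied 24 h to VM7Luc4E2 cells; luciferase. Endpoint is per-concentration difference, S9-positive minus negative.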

Assay [19] relates to DIO3 (gene 1735). The assay can be described thus: CCTE_GLTED_hDIO3: CCTE's human Deiodinase 3 (DIO3) Inhibition Assay, Great Lakes Toxicology and Ecology Division (GLTED) Lab (AID 2284055; active = hit-call score of the fitted dose curve at least 0.9, where 1 is the maximum;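 note: potency is for inhibition seen as loss of released iodide signal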). The method, boiled down: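 Inhibition is read as reduced iodide release, measured spectrophotometrically by the Sandell-Kolthoff cerium/arsenic reaction. Adenovirus-expressed human DIO3 enzyme is exposed to chemical for 3 h, n=3 plates. Iodinated chemicals, nitrite, iron or thiocyanate may interfere.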

Records with an inconclusive call do not appear. Where a structure was tested more than once in an assay, its records may differ in their call. Calls of active or inactive are those of the source. Rule for the calls, unless noted: active = hit-call score of the fitted dose curve at least 0.9, where 1 is the maximum; inactive = score below 0.9.

Chain of Estrogen receptor (Homo sapiens) (P03372 whole entry, looked up): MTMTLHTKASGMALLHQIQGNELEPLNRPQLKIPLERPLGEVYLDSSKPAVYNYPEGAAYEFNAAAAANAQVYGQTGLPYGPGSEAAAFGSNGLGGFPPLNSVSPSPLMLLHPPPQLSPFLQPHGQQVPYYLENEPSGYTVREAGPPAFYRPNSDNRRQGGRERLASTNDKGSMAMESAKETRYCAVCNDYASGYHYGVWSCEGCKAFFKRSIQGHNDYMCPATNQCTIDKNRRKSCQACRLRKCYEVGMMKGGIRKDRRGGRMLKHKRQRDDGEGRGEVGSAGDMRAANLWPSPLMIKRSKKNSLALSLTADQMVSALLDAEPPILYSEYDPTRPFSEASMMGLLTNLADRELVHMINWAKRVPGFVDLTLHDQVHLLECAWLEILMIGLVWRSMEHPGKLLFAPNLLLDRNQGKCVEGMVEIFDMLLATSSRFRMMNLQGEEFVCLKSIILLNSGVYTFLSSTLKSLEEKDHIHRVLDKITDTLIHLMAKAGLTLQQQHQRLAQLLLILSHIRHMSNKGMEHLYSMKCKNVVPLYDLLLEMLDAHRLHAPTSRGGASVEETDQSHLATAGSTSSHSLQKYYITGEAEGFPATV

One may read the AC50 as the concentration giving half of the maximal activity seen. For `c1cnc2c(c1)ccc1cccnc12`, the half-maximal activity concentration (AC50) in [1] is 30.9 µM (active); in [2], 15.7 µM (active).
Regarding `O=P(O)(O)CCC(F)(F)C(F)(F)C(F)(F)C(F)(F)C(F)(F)C(F)(F)C(F)(F)C(F)(F)F`, the half-maximal activity concentration (AC50) in assay [3] was 4.18 µM (active); in assay [7] it was 8.6 µM (active); in assay [9], 4.29 µM (active); in assay [10], 4.22 µM (active); in assay [11], 146 µM (active); in assay [12] it was 7.74 µM (active). Also, the AC50 in assay [14] was 5.38 µM (active); in assay [15] it was 8.87 µM (active). The molecule was classed as inactive in assay [4], in assay [5], in assay [6], in assay [8] and in assay [13].
As to `OCC(F)(F)C(F)(F)C(F)(F)C(F)(F)C(F)(F)C(F)(F)C(F)(F)C(F)(F)C(F)(F)C(F)(F)C(F)(F)F`, the half-maximal activity concentration (AC50) in assay [3] is 15 µM (active); in assay [7] it was 26.4 µM (active); in [10], 8.24 µM (active); in [12], 6.13 µM (active); in [14], 9.08 µM (active); in assay [15], 9.45 µM (active). Further, the outcome in assay [3], in [4], in assay [5], in assay [6], in [7] and in assay [8] was inactive. The call in assay [9], in assay [10], in assay [12], in [13], in assay [14] and in [15] was inactive.
For `Cc1ccc(S(=O)(=O)O)cc1`, the outcome in [2] was inactive.
Consider `OCC(CO)(CBr)CBr`, for which the molecule was called inactive in assay [1] and in assay [16].
As for `CC(O)COc1ccccc1` (centres undefined), the molecule was classed as inactive in assay [1] and in [2].
As to `Cc1[nH]nc2c1N=C(c1ccccc1Cl)c1cc([N+](=O)[O-])ccc1N2`, the AC50 in assay [1] was 159 µM (active); in assay [2], 138 µM (active).
On to `CCCCc1ccc2ccccc2c1S(=O)(=O)O`, for which the molecule was called inactive in [17], in assay [2] and in assay [18].
Turning to `CCCCCCCCCCCCOS(=O)(=O)O`, the AC50 was 143 µM (active) in [1], 147 µM (active) in assay [2], 101 µM (active) in assay [11] and 99.6 µM (active) in assay [19].
As for `O=CC(F)(F)C(F)(F)C(F)(F)F`, the molecule was classed as inactive in assay [3], in assay [4], in assay [5], in assay [6], in assay [7] and in [8]. For the same molecule, the molecule was classed as inactive in [9], in assay [10], in assay [12], in assay [13] and in [14].
Consider `O=C(O)C(F)(F)OC(F)(F)C(F)(F)OC(F)(F)C(F)(F)OC(F)(F)C(F)(F)C(F)(F)C(F)(F)F`, for which the molecule was called inactive in [3], in assay [4], in [5], in assay [6], in assay [7] and in [8]. Moreover, the outcome in [9], in assay [10], in [12], in [13], in assay [14] and in assay [15] was inactive. Moreover, the AC50 was 60.5 µM (active) in [11] and 37.1 µM (active) in [19].
`NC(=NCCCCCCN=C(N)/N=C(\N)Nc1ccc(Cl)cc1)/N=C(\N)Nc1ccc(Cl)cc1`: the AC50 in [1] is 59.5 µM (active); in assay [2], 46.8 µM (active); in assay [11], 13 µM (active); in assay [19], 2.65 µM (active). The outcome in assay [18] was inactive.
As for `CCCCCCCCCCCC`, the result in assay [1] was inactive. Also, the concentration at half-maximal activity (AC50) was 100 µM (active) in assay [2], 24.5 µM (active) in assay [11] and 22.7 µM (active) in [19].
With `CCC(C)c1ccccc1O` (centres undefined), the result in assay [1] and in assay [16] was inactive. For the same molecule, the AC50 in [2] is 0.00093 µM (active).

For the origin of these results see PubChem BioAssay (EPA / NIEHS).
